Our source for the outcome and AC50 values is PubChem BioAssay (EPA / NIEHS).

SMILES strings stand for the structures. The source made the active and inactive calls. The calls were made as follows: active = hit-call score of the fitted dose curve at least 0.9, where 1 is the maximum; inactive = score below 0.9.

A short description of test [1]: CEETOX_H295R_PROG: CeeTox H295R High-throughput Steroidogenesis Assay for Progesterone (PROG) (AID 2283442).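 As to AC50: human H295R adrenal cells primed with 10 µM forskolin before dosing; progesterone secreted into medium by H295R cells measured by HPLC-MS/MS.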 The settings on record: actives raise or lower the signal. In outline:
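Steps: seed H295R cells and let them adhere overnight; prime 48 h with 10 uM forskolin; dose with compound in DMSO at 0.1% final for 48 h; extract medium steroids with MTBE; measure progesterone by LC-MS/MS. MTT viability was run in the same wells.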

Test [2] in a line: CEETOX_H295R_TESTO: CeeTox H295R High-throughput Steroidogenesis Assay for Testosterone (TESTO) (AID 2283457). To be noted: actives raise or lower the signal. In short, it runs like this:
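H295R, passage ≤10, 48 h dosing; media extracted with MTBE → HPLC-MS/MS for testosterone; 7-pt standard curve sets LLOQ/ULOQ; bidirectional fit vs DMSO; MTT viability same wells.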

Read-out in test [3]: Fatty acid synthase (Homo sapiens) (UniProt P49327)
As to the kind of experiment: LTEA_HepaRG_FASN: Life Technologies and Expression Analysis (LTEA) Assay for Fatty Acid Synthase (FASN) using HepaRG (AID 2283448). To be noted: mRNA level, 48 h; actives raise or lower the signal. In short, it runs like this: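 Differentiated HepaRG cells in serum-free induction medium exposed 48 h in duplicate to eight half-log concentrations, top 100 uM, 0.5% DMSO. FASN mRNA by qRT-PCR normalised to ACTB, GAPDH, POLR2A; bidirectional fit versus DMSO.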

Read-out in test [4]: Cyclin D2 (CCND2), CCND2 (gene 894)
As to the kind of experiment: LTEA_HepaRG_CCND2: Life Technologies and Expression Analysis (LTEA) Assay for Cyclin D2 (CCND2) using HepaRG (AID 2283449). To be noted: mRNA level, 48 h; actives raise or lower the signal. In outline:
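Read-out is CCND2 mRNA level measured by qRT-PCR in human HepaRG liver cells and normalised to three housekeeping genes. Chemicals were applied for 48 h at up to 100 uM, with gain or loss fitted relative to 0.5% DMSO.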

Read-out in test [5]: Cyclin Dependent Kinase Inhibitor 1A (CDKN1A), CDKN1A (gene 1026)
In words: LTEA_HepaRG_CDKN1A: Life Technologies and Expression Analysis (LTEA) Assay for Cyclin Dependent Kinase Inhibitor 1A (CDKN1A) using HepaRG (AID 2283450). The settings on record: mRNA level, 48 h; actives raise or lower the signal. In short, it runs like this: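 Read-out is CDKN1A mRNA by TaqMan qRT-PCR, normalized to three housekeeping genes and fitted in both directions against the DMSO baseline. Human HepaRG cells were treated 48 h with test chemicals up to 100 uM in half-log steps, 0.5% DMSO.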

Read-out in test [6]: Cyclin D1 (CCND1), CCND1 (gene 595)
As to the kind of experiment: LTEA_HepaRG_CCND1: Life Technologies and Expression Analysis (LTEA) Assay for Cyclin D1 (CCND1) using HepaRG (AID 2283451). To be noted: mRNA level, 48 h; actives raise or lower the signal. In short, it runs like this: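 HepaRG plated 48 h, medium switched to serum-free induction medium, chemicals added in duplicate (top 100 uM, half-log steps, 0.5% DMSO) for 48 h, cells lysed, RNA measured by TaqMan qRT-PCR.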

Read-out in test [7]: catalase (CAT), CAT (gene 847)
In words: LTEA_HepaRG_CAT: Life Technologies and Expression Analysis (LTEA) Assay for catalase (CAT) using HepaRG (AID 2283452). To be noted: mRNA level, 48 h; actives raise or lower the signal. In short, it runs like this:
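Expression of CAT was quantified by TaqMan qRT-PCR with ACTB/GAPDH/POLR2A normalization after 48 h chemical exposure of HepaRG. Eight-point half-log series, top 100 uM, in 0.5% DMSO; gain or loss fitted against vehicle.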

Read-out in test [8]: flavin-containing dimethylaniline monooxygenases 3 (FMO3), FMO3 (gene 2328)
In words: LTEA_HepaRG_FMO3: Life Technologies and Expression Analysis (LTEA) Assay for flavin-containing dimethylaniline monooxygenases 3 (FMO3) using HepaRG (AID 2283453). The settings on record: mRNA level, 48 h; actives raise or lower the signal. In outline: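 Differentiated HepaRG cells in serum-free induction medium, exposed 48 h in duplicate to 8 half-log concentrations up to 100 uM in 0.5% DMSO. FMO3 mRNA by qRT-PCR, normalized to ACTB, GAPDH, POLR2A; bidirectional fit vs DMSO.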

Read-out in test [9]: Cytochrome P450 (CYP1A1), CYP1A1 (gene 1543)
As to the kind of experiment: LTEA_HepaRG_CYP1A1: Life Technologies and Expression Analysis (LTEA) Assay for Cytochrome P450 (CYP1A1) using HepaRG (AID 2283454). The settings on record: mRNA level, 48 h; actives raise or lower the signal. In outline: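 HepaRG, 48 h post-plating switched to serum-free induction medium; 8-pt conc-response (top 100 uM, half-log, 0.5% DMSO), duplicates, 48 h. Lysis in RLT, TaqMan qRT-PCR for CYP1A1; gain or loss vs DMSO.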

Read-out in test [10]: CFLAR gene, CFLAR (gene 8837)
As to the kind of experiment: LTEA_HepaRG_CFLAR: Life Technologies and Expression Analysis (LTEA) Assay for CFLAR gene using HepaRG (AID 2283455). The settings on record: mRNA level, 48 h; actives raise or lower the signal. In outline:
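HepaRG, 48 h exposure, 8-pt conc-response (100 uM top, half-log), 0.5% DMSO vehicle, duplicates. CFLAR expression by qRT-PCR; ACTB/GAPDH/POLR2A normalization; gain or loss fit vs DMSO baseline.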

Read-out in test [11]: Forkhead box O1 (FOXO1), FOXO1 (gene 2308)
In words: LTEA_HepaRG_FOXO1: Life Technologies and Expression Analysis (LTEA) Assay for Forkhead box O1 (FOXO1) using HepaRG (AID 2283456). The settings on record: mRNA level, 48 h; actives raise or lower the signal. In outline:
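Readout is FOXO1 transcript level by multiplexed qRT-PCR against three housekeeping genes, curve-fitted in both directions relative to 0.5% DMSO vehicle. Human HepaRG cultures received chemicals for 48 h, up to 100 uM in half-log steps.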

Read-out in test [12]: Forkhead box O3 (FOXO3), FOXO3 (gene 2309)
As to the kind of experiment: LTEA_HepaRG_FOXO3: Life Technologies and Expression Analysis (LTEA) Assay for Forkhead box O3 (FOXO3) using HepaRG (AID 2283459). To be noted: mRNA level, 48 h; actives raise or lower the signal. In short, it runs like this:
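HepaRG, 48 h post-dose; 8 conc., half-log from 100 uM, 0.5% DMSO, duplicates; serum-free induction medium. Readout: FOXO3 mRNA, TaqMan qRT-PCR, housekeeping-normalized. Bidirectional curve fit vs DMSO baseline.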

Read-out in test [13]: ABC Transporter (ABCB1), ABCB1 (gene 5243)
As to the kind of experiment: LTEA_HepaRG_ABCB1: Life Technologies and Expression Analysis (LTEA) Assay for ABC Transporter (ABCB1) using HepaRG (AID 2283460). The settings on record: mRNA level, 48 h; actives raise or lower the signal. In outline:
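Expression of ABCB1 was quantified by qRT-PCR against three housekeeping genes after human HepaRG cultures received test chemicals for 48 hours. Concentrations spanned eight half-log steps topping at 100 uM in 0.5% DMSO; gain or loss of signal was fitted relative to vehicle.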

Read-out in test [14]: growth arrest and DNA damage 45 (GADD45B), GADD45B (gene 4616)
In words: LTEA_HepaRG_GADD45B: Life Technologies and Expression Analysis (LTEA) Assay for growth arrest and DNA damage 45 (GADD45B) using HepaRG (AID 2283461). The settings on record: mRNA level, 48 h; actives raise or lower the signal. In outline:
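HepaRG, ~100,000 cells/well, 48 h plating; serum-free induction medium; cpd 100 uM top, half-log x8, 0.5% DMSO, duplicate, 48 h; lysis in RLT, RNA isolation, qRT-PCR; norm ACTB/GAPDH/POLR2A; bidirectional fit vs DMSO.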

Read-out in test [15]: ABC Transporter (ABCC3), ABCC3 (gene 8714)
In words: LTEA_HepaRG_ABCC3: Life Technologies and Expression Analysis (LTEA) Assay for ABC Transporter (ABCC3) using HepaRG (AID 2283462). The settings on record: mRNA level, 48 h; actives raise or lower the signal. In short, it runs like this: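 Human HepaRG, 48 h dosing, 8-pt half-log series from 100 uM, 0.5% DMSO vehicle, duplicates. ABCC3 mRNA by TaqMan qRT-PCR, housekeeping-normalized; bidirectional curve fit vs DMSO.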

Read-out in test [16]: ABC Transporter (ABCB11), ABCB11 (gene 8647)
In words: LTEA_HepaRG_ABCB11: Life Technologies and Expression Analysis (LTEA) Assay for ABC Transporter (ABCB11) using HepaRG (AID 2283463). The settings on record: mRNA level, 48 h; actives raise or lower the signal. In outline: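 ABCB11 transcript levels are read by Fluidigm TaqMan qRT-PCR after 48 h chemical treatment of human HepaRG cells. Concentrations span 100 uM downward in half-log steps with 0.5% DMSO; gain or loss is fitted against DMSO controls.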

Read-out in test [17]: Broad substrate specificity ATP-binding cassette transporter ABCG2 (Homo sapiens) (UniProt Q9UNQ0)
In words: LTEA_HepaRG_ABCG2: Life Technologies and Expression Analysis (LTEA) Assay for ABC Transporter (ABCG2) using HepaRG (AID 2283465). The settings on record: mRNA level, 48 h; actives raise or lower the signal. In outline:
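Read-out is ABCG2 mRNA induction or loss quantified by qRT-PCR after 48 h chemical treatment of human HepaRG cells, normalized to three housekeeping genes. Concentrations reached 100 uM top in half-log steps; fitting was bidirectional against 0.5% DMSO.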

Read-out in test [18]: ATP-citrate lyase (ACLY), ACLY (gene 47)
In words: LTEA_HepaRG_ACLY: Life Technologies and Expression Analysis (LTEA) Assay for ATP-citrate lyase (ACLY) using HepaRG (AID 2283466). The settings on record: mRNA level, 48 h; actives raise or lower the signal. In short, it runs like this: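 HepaRG, 48 h exposure, 8-pt half-log dilutions (top 100 uM), 0.5% DMSO. Readout: ACLY mRNA, TaqMan qRT-PCR, housekeeping-normalized (ACTB/GAPDH/POLR2A). Bidirectional curve fit vs DMSO.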

Read-out in test [19]: Peroxisomal acyl-coenzyme A oxidase 1 (ACOX1) gene, ACOX1 (gene 51)
As to the kind of experiment: LTEA_HepaRG_ACOX1: Life Technologies and Expression Analysis (LTEA) Assay for Peroxisomal acyl-coenzyme A oxidase 1 (ACOX1) gene using HepaRG (AID 2283467). To be noted: mRNA level, 48 h; actives raise or lower the signal. In outline: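 Measured by qRT-PCR against three housekeeping genes: ACOX1 transcript change in human HepaRG cells after 48 h dosing. Concentrations ran up to 100 uM in half-log steps. Curves were fitted bidirectionally relative to 0.5% DMSO.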

The nature of test [20]: CEETOX_H295R_ESTRADIOL: CeeTox H295R High-throughput Steroidogenesis Assay for Estradiol (AID 2283440).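 Also: estradiol secreted into medium quantified by LC-MS/MS after dansyl derivatisation.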 The settings on record: actives raise or lower the signal. In short, it runs like this:
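Estradiol secreted into the medium was measured by tandem mass spectrometry after liquid-liquid extraction and dansylation. Human H295R cells had been forskolin-primed (10 uM, 48 h) before a 48 h chemical exposure with 0.1% DMSO.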

Sequence of Fatty acid synthase (Homo sapiens) (P49327 whole entry, looked up): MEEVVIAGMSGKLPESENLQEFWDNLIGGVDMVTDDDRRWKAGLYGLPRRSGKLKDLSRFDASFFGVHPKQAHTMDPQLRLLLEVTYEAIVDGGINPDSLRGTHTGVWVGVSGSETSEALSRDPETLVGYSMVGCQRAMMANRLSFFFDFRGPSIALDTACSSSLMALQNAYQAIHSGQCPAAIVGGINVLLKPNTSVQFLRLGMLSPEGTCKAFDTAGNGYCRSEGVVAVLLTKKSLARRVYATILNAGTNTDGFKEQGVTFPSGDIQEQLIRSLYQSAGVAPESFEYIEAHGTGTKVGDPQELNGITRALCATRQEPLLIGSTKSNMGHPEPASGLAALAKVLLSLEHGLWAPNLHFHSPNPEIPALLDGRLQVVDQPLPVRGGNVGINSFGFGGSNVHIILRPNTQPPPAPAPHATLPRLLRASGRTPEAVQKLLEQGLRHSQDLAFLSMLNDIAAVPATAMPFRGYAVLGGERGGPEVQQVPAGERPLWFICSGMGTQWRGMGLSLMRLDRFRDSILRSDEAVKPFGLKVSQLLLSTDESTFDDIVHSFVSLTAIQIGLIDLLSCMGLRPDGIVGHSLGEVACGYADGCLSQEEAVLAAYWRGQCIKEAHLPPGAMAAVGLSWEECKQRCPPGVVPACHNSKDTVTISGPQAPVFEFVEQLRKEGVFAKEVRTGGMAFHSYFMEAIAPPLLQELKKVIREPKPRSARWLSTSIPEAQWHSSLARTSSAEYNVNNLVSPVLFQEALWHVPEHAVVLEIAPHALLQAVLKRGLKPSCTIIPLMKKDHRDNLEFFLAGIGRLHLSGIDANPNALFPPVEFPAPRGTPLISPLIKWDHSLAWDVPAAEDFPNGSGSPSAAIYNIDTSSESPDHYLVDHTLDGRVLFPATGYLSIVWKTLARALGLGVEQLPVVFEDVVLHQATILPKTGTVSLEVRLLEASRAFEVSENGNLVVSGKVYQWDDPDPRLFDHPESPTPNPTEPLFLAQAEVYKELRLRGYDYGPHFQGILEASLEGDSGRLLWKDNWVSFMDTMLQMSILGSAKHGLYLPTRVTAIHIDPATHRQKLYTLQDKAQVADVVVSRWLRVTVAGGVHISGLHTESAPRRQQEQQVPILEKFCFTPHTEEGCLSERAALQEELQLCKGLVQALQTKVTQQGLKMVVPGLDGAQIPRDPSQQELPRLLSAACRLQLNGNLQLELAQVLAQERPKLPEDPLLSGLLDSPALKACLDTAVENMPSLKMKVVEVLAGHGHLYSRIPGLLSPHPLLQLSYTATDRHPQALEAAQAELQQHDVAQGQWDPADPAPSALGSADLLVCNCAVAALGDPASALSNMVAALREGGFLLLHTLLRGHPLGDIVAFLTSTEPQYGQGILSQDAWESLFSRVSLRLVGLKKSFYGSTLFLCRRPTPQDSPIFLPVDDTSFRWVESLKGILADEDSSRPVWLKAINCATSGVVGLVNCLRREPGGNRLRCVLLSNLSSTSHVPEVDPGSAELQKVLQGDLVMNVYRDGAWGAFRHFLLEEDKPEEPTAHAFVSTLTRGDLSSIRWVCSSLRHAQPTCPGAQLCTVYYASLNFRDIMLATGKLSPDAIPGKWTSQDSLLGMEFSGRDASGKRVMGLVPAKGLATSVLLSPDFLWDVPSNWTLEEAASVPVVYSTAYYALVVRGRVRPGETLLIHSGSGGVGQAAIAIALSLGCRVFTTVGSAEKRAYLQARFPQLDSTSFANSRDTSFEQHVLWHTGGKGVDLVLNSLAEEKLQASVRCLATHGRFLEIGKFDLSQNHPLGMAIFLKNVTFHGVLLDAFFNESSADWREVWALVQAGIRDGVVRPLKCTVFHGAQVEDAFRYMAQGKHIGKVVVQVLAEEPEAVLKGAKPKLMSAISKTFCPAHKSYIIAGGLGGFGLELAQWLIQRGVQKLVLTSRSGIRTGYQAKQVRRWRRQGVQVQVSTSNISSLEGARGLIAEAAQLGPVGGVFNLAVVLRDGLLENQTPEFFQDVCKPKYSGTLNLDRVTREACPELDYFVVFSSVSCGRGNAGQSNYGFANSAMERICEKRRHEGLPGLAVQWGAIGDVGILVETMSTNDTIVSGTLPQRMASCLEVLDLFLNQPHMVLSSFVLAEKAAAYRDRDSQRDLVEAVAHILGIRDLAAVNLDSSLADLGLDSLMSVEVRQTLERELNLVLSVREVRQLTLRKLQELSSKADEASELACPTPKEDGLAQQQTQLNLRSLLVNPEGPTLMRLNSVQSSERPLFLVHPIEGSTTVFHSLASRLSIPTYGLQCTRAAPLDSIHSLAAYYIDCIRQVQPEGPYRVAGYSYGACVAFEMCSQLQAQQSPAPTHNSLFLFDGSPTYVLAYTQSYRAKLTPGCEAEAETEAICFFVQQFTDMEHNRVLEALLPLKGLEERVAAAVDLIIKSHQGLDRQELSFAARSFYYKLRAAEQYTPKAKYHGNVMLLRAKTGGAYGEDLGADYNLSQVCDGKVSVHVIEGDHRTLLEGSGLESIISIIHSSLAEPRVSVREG
Sequence of Broad substrate specificity ATP-binding cassette transporter ABCG2 (Homo sapiens) (Q9UNQ0 whole entry, looked up): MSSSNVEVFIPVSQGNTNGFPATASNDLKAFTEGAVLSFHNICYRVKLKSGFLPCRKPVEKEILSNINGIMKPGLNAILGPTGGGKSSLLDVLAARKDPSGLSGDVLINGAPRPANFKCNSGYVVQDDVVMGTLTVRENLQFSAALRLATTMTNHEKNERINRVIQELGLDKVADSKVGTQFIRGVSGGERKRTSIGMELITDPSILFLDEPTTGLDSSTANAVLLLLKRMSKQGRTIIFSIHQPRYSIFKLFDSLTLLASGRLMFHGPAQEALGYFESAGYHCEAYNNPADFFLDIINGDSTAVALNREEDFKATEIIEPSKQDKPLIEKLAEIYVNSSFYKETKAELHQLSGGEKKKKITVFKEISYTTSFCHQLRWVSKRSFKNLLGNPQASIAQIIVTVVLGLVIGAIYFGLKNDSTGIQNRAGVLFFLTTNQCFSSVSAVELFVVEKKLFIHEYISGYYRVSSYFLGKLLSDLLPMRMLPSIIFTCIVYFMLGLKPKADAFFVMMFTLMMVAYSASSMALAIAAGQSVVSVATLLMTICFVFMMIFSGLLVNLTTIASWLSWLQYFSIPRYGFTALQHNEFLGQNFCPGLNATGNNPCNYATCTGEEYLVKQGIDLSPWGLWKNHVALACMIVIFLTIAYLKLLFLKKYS

`OC(Cc1ccccc1Cl)(Cn1[nH]cnc1=S)C1(Cl)CC1` (stereo unspecified): the result in test [1] and in test [2] was inactive.
In general, AC50 refers to the midpoint of the concentration-response curve, whichever way the signal moves. On to `CN(C)C(=S)S`, for which the outcome in test [3], in test [4], in test [5], in test [6], in test [7] and in [8] was inactive. The outcome in test [10], in [11], in [12], in test [13], in test [14] and in test [15] was inactive. The call in [16], in test [17], in [18] and in test [19] was inactive. The AC50 in [9] was 64.4 µM (active).
As for `Cc1ccccc1OP(=O)(Oc1ccccc1C)Oc1ccccc1C`, the result in test [1] and in test [2] was inactive.
As to `COc1ccc(N)cc1`, in [1], the AC50 was 16.4 µM (active).
In the case of `Clc1cccc(Cl)c1Cl`, the result in test [3], in test [4], in test [5], in test [6], in test [7] and in test [8] was inactive. Also, the result in test [10], in test [11], in test [12], in [13], in test [14] and in test [15] was inactive. The molecule was called inactive in test [16], in test [17], in test [18] and in test [19]. The AC50 in test [9] is 50 µM (active).
In the case of `CCC[CH2][Sn]([Cl])([Cl])[CH2]CCC`, the molecule was classed as inactive in test [20] and in [1].
On to `COc1ccccc1N`, for which the result in [3], in test [4], in [5], in test [6], in test [7] and in test [8] was inactive. Further, the molecule was classed as inactive in [10], in [11], in [12], in test [13], in test [14] and in [15]. The molecule was called inactive in [16], in test [17], in test [18] and in [19]. The AC50 in test [9] is 68.2 µM (active).
Take `CC(C)(C)c1ccccc1O`: the outcome in test [1], in test [3], in test [4], in test [5], in test [6] and in test [7] was inactive. The call in [8], in test [10], in test [11], in test [12], in test [13] and in test [14] was inactive. In addition, the call in test [15], in test [16], in [17], in test [18] and in test [19] was inactive. The AC50 in test [9] was 50 µM (active).
